PubChem BioAssay (EPA / NIEHS)
Inconclusive results are not listed. The source made the active and inactive calls. How the source made its calls, unless noted: active means hit-call score of the fitted dose curve at least 0.9, where 1 is the maximum; inactive means score below 0.9.

How the values were obtained:
[1] = biological target: Hepatocyte nuclear factor 4-alpha (Homo sapiens) (UniProt P41235); test: ATG_HNF4a_TRANS: Attagene TRANS-FACTORIAL HepG2 Assay for human Hepatocyte Nuclear Factor 4 alpha (HNF4a) (AID 2282982; active means hit-call score of the fitted dose curve at least 0.9, where 1 is the maximum); details: HepG2 HNF4a transactivation reporter, mRNA readout
Method in brief: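 Readout is fluorescent reporter-transcript fragments resolved by capillary electrophoresis after RT-PCR from HepG2 cells dosed for 24 h. Cells carried transfected GAL4-UAS reporter constructs measuring exogenous NR-GAL4 chimera activity; DMSO served as baseline.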

[2] = biological target: Transcriptional activator Myb (Homo sapiens) (UniProt P10242); test: ATG_Myb_CIS: Attagene CIS-FACTORIAL HepG2 Assay for human Myeloblastosis (Myb) Proto-Oncogene Transcription Factor (AID 2282986); details: HepG2 Attagene CIS-FACTORIAL Myb reporter transcription; actives raise or lower the signal
Method in brief: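 After 24 h of compound dosing, total RNA from transfected HepG2 cells is reverse-transcribed and the reporter sequences amplified, labeled and separated by capillary electrophoresis. Values come from bidirectional fitting against DMSO.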

[3] = biological target: Nuclear respiratory factor 1 (Homo sapiens) (UniProt Q16656); test: ATG_NRF1_CIS: Attagene CIS-FACTORIAL HepG2 Assay for human Nuclear Respiratory Factor 1 (NRF1) Orphan Gene (AID 2282987); details: HepG2 NRF1 cis-element reporter, Attagene multiplex; actives raise or lower the signal
Method in brief: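 Measured: fluorescent reporter-specific RT-PCR products from transfected HepG2 cells, separated by capillary electrophoresis. Exposure lasted 24 h. Analysis used bidirectional curve fitting with DMSO as negative control.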

[4] = ATG_NFI_CIS: Attagene CIS-FACTORIAL HepG2 Assay for human Nuclear Factor I (NFI) (AID 2282989); details: HepG2 cis-regulatory reporter, NFI response element transcription; actives raise or lower the signal
Method in brief: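 Transient MRTU transfection of HepG2 → 24 h chemical dosing → total RNA, oligo(dT) RT → PCR, 6-FAM primer extension, HpaI cut → capillary electrophoresis. Endpoint fitted bidirectionally relative to DMSO.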

[5] = biological target: Myc proto-oncogene protein (Homo sapiens) (UniProt P01106); test: ATG_Myc_CIS: Attagene CIS-FACTORIAL HepG2 Assay for human Myelocytomatosis (Myc) Proto-Oncogene Transcription Factor (AID 2282990); details: HepG2, Attagene cis-reporter transcription factor activity; actives raise or lower the signal
Method in brief: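 HepG2, transient MRTU transfection (cis promoters, endogenous TFs); 24 h dosing; TriZol RNA → oligo(dT) RT → PCR → 6-FAM primer extension → HpaI cut → CE. Bidirectional fit vs DMSO.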

[6] = ATG_NRF2_ARE_CIS: Attagene CIS-FACTORIAL HepG2 Assay for human Nuclear Factor Erythroid 2 Related Factor 2 (NFR2) response to Antioxidant Response Elements (ARE) (AID 2282992); details: HepG2 Attagene ARE/NRF2 reporter, transcription factor activity; actives raise or lower the signal
Method in brief: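 Multiplexed reporter mRNA profiling in HepG2 after a 24 h chemical exposure. Curves fitted in both directions relative to DMSO negative control.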

[7] = ATG_Oct_MLP_CIS: Attagene CIS-FACTORIAL HepG2 Assay for human Octamer-Binding Transcription Factor (Oct) (AID 2282993); details: HepG2 Attagene cis-factorial Oct reporter, mRNA; actives raise or lower the signal
Method in brief: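 Transient MRTU transfection of HepG2 → 24 h compound treatment → RNA isolation, reverse transcription, PCR → 6-FAM primer extension, HpaI digest → capillary electrophoresis. Activity fitted both directions against DMSO.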

[8] = biological target: Cellular tumor antigen p53 (Homo sapiens) (UniProt P04637); test: ATG_p53_CIS: Attagene CIS-FACTORIAL HepG2 Assay for human p53 Transcription Factor (AID 2282994); details: HepG2 p53 cis-element reporter, Attagene mRNA; actives raise or lower the signal
Method in brief: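 Multiplexed reporter mRNA assay in human HepG2 liver cells; cis-regulated units report endogenous factor activity. Values come from bidirectional curve fitting against DMSO negative control after 24 h treatment.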

[9] = BSK_3C_TissueFactor: BioMAP Diversity Plus: 3C Assay for Tissue Factor Biomarker Activity (AID 2282997); details: BioMAP 3C HUVEC, tissue factor biomarker readout; actives raise or lower the signal
Method in brief: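 ELISA read-out of Tissue Factor levels on human umbilical vein endothelium collected 24 h after chemical dosing. Gain or loss of signal was fitted relative to DMSO.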

[10] = BSK_3C_uPAR: BioMAP Diversity Plus: 3C Assay for Urokinase-type plasminogen activator receptor (uPAR) Biomarker Activity (AID 2282998); details: BioMAP 3C HUVEC, uPAR biomarker ELISA; actives raise or lower the signal
Method in brief: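 ELISA readout of uPAR on human vascular endothelium (umbilical vein primary cells), taken 24 h after chemical dosing. Increases and decreases are both fitted relative to DMSO vehicle.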

[11] = BSK_3C_VCAM1: BioMAP Diversity Plus: 3C Assay for Vascular cell adhesion molecule 1 (VCAM1) Biomarker Activity (AID 2282999); details: BioMAP 3C HUVEC, VCAM1 ELISA, cytokine-stimulated; actives raise or lower the signal
Method in brief: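 Endothelial cells from human umbilical vein are treated with test chemical. At 24 h, VCAM-1 is measured by ELISA, and responses in either direction are fitted relative to DMSO.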

[12] = BSK_4H_Eotaxin3: BioMAP Diversity Plus: 4H Assay for Eotaxin 3 Biomarker Activity (AID 2283000); details: primary human endothelial cells (HUVEC); actives raise or lower the signal;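 further: CCL26 protein level quantified by ELISA in parallel with SRB cytotoxicity check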
Method in brief: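 Chemicals were added to human umbilical vein endothelium cultures, and Eotaxin-3 was quantified by ELISA at 24 h. Values were derived by bidirectional fitting with DMSO serving as negative control and activity baseline.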

[13] = biological target: Oxysterols receptor LXR-beta (Homo sapiens) (UniProt P55055); test: ATG_LXRb_TRANS: Attagene TRANS-FACTORIAL HepG2 Assay for human Liver X Receptor beta (LXRb) (AID 2282981; active means hit-call score of the fitted dose curve at least 0.9, where 1 is the maximum); details: HepG2 Attagene TRANS GAL4-LXRb reporter, mRNA
Method in brief: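 Transient transfection HepG2 (multiplexed RTUs, GAL4-UAS); NR-Gal4 chimera; 24 h exposure; RNA → RT-PCR → 6-FAM primer extension → HpaI → CE; increase vs DMSO.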

[14] = ATG_M_06_TRANS: Attagene TRANS-FACTORIAL HepG2 Assay for M06 Transcription Factor (Internal Marker) (AID 2282983; active means hit-call score of the fitted dose curve at least 0.9, where 1 is the maximum); details: HepG2 Attagene TRANS M06 internal marker reporter
Method in brief: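 Transfect HepG2 with MRTUs → dose compounds 24 h → isolate RNA, oligo(dT) RT → PCR with reporter primers → 6-FAM primer extension → HpaI digest → CE fragment analysis. Positive direction vs DMSO.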

[15] = biological target: Nuclear receptor subfamily 4 group A member 2 (Homo sapiens) (UniProt P43354); test: ATG_NURR1_TRANS: Attagene TRANS-FACTORIAL HepG2 Assay for human Nuclear Receptor Related Protein 1 (NURR1) (AID 2282985; active means hit-call score of the fitted dose curve at least 0.9, where 1 is the maximum); details: HepG2 Attagene TRANS reporter, mRNA readout
Method in brief: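 Transient transfection of HepG2, human liver cells, with multiple GAL4-UAS reporter transcription units. Cells dosed 24 h, RNA isolated, reverse-transcribed, PCR-amplified, FAM-labelled, HpaI-digested, sized by capillary electrophoresis. DMSO served as negative control.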

[16] = ATG_M_32_TRANS: Attagene TRANS-FACTORIAL HepG2 Assay for M32 Transcription Factor (Internal Marker) (AID 2282984; active means hit-call score of the fitted dose curve at least 0.9, where 1 is the maximum;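 further: transcript level of a background control reporter unit measured by RT-PCR and capillary electrophoresis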); details: HepG2 Attagene TRANS M32 internal marker reporter
Method in brief: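 Measures reporter mRNA induction in human HepG2 liver cells after 24 h chemical treatment. Transcripts from transiently transfected GAL4-UAS reporter units are amplified, fluorescently labelled and sized by capillary electrophoresis; gain of signal relative to DMSO.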

[17] = ATG_NF_kB_CIS: Attagene CIS-FACTORIAL HepG2 Assay for human Nuclear Factor Kappa B (NF-kB) (AID 2282991); details: HepG2 Attagene cis-factorial NF-kB reporter mRNA; actives raise or lower the signal
Method in brief: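 Fluorescence of labelled RT-PCR products separated by capillary electrophoresis gives reporter mRNA levels from transfected HepG2 cells exposed 24 h; values are fitted in both directions relative to DMSO.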

[18] = biological target: Oxysterols receptor LXR-alpha (Homo sapiens) (UniProt Q13133); test: ATG_LXRa_TRANS: Attagene TRANS-FACTORIAL HepG2 Assay for human Liver X Receptor alpha (LXRa) (AID 2282980; active means hit-call score of the fitted dose curve at least 0.9, where 1 is the maximum); details: HepG2 Attagene TRANS reporter, LXRa transactivation
Method in brief: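 Transfect HepG2 with GAL4-UAS multiplex reporter constructs (TRANS format, chimeric receptor-GAL4); treat 24 h; extract RNA, reverse-transcribe, PCR-amplify, FAM-label, HpaI-digest; resolve fragments by capillary electrophoresis. Upward response vs DMSO.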

Measured: AC50

Sequence of Nuclear receptor subfamily 4 group A member 2 (Homo sapiens) (P43354 whole entry, looked up, the tested form may be a part): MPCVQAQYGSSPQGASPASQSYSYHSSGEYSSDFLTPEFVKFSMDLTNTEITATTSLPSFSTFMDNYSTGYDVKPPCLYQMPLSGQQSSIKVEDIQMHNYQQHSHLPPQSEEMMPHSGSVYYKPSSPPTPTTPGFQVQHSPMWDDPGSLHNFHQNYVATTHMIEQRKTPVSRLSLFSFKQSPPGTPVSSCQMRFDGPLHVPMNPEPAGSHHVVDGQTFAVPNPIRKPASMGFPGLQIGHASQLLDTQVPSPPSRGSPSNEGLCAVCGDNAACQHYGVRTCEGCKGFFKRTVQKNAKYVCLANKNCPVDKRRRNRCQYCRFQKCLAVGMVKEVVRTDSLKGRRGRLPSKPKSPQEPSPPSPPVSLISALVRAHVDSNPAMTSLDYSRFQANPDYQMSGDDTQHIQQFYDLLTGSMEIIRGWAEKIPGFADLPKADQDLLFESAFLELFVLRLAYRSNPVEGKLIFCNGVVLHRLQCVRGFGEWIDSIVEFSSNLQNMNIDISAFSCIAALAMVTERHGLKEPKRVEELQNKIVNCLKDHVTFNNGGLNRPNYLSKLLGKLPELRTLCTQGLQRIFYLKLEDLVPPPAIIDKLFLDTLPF
Sequence of Nuclear respiratory factor 1 (Homo sapiens) (Q16656 whole entry, looked up): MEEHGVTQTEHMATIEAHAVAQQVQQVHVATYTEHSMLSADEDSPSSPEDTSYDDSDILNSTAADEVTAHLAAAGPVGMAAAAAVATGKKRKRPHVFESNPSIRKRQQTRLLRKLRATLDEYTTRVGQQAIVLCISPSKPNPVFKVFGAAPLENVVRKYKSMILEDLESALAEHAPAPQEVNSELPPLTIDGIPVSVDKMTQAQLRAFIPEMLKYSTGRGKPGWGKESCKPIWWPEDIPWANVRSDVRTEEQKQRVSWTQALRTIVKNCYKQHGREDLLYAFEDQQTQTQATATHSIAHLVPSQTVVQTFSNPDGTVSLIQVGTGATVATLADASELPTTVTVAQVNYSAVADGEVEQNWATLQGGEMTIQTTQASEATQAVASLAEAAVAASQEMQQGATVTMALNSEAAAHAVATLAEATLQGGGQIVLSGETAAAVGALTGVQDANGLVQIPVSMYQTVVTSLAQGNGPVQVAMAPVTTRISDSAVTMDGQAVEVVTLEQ
Sequence of Hepatocyte nuclear factor 4-alpha (Homo sapiens) (P41235 whole entry, looked up, the tested form may be a part): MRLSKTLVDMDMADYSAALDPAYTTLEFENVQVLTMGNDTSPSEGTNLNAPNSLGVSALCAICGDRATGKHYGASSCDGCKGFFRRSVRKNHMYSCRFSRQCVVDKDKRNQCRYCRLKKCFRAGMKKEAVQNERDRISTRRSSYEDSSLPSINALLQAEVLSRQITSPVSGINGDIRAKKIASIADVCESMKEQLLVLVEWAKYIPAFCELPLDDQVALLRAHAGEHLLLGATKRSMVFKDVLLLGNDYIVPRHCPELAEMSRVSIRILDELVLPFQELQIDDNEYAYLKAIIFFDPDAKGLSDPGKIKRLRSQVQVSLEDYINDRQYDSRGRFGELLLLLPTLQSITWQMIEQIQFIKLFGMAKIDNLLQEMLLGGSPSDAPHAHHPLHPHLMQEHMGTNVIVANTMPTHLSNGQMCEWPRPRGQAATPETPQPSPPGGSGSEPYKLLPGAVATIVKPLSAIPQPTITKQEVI
Sequence of Cellular tumor antigen p53 (Homo sapiens) (P04637 whole entry, looked up): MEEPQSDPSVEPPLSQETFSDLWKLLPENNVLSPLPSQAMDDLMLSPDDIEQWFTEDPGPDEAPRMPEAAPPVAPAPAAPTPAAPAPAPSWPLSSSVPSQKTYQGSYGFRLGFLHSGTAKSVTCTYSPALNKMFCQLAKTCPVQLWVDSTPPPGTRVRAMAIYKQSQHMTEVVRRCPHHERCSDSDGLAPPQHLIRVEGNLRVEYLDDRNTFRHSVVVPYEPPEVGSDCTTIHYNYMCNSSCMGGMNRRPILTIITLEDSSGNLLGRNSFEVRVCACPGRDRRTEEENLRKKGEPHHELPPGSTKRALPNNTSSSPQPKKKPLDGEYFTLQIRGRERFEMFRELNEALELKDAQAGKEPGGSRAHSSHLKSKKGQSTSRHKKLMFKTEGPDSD
Sequence of Oxysterols receptor LXR-beta (Homo sapiens) (P55055 whole entry, looked up, the tested form may be a part): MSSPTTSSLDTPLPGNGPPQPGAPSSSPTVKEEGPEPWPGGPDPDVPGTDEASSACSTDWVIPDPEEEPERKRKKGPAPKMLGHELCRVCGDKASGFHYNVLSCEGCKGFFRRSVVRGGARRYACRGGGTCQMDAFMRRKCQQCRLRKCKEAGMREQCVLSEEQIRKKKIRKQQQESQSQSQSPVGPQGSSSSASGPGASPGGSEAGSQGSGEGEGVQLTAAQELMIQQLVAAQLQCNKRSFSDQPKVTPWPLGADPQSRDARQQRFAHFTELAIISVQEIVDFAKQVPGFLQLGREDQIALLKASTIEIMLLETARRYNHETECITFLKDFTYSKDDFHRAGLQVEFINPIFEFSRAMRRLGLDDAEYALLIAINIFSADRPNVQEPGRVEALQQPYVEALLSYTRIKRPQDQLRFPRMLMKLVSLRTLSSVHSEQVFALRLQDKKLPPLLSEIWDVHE
Sequence of Transcriptional activator Myb (Homo sapiens) (P10242 whole entry, looked up): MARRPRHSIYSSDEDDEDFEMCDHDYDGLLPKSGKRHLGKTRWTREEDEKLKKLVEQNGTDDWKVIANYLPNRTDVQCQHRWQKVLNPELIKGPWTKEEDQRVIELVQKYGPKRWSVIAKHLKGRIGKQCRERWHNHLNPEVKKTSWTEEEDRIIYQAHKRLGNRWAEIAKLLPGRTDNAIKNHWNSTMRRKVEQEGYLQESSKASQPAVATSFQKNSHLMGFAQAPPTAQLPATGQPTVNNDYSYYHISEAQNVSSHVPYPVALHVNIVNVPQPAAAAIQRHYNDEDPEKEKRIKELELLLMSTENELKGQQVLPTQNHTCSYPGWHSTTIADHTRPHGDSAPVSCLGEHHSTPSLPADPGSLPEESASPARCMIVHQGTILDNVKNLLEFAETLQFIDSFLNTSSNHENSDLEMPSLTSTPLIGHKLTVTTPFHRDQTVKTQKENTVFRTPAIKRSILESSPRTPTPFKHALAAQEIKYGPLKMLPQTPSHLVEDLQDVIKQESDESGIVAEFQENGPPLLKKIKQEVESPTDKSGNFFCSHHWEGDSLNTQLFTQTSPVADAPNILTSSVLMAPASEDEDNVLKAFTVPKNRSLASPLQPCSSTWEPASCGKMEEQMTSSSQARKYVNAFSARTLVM
Sequence of Oxysterols receptor LXR-alpha (Homo sapiens) (Q13133 whole entry, looked up, the tested form may be a part): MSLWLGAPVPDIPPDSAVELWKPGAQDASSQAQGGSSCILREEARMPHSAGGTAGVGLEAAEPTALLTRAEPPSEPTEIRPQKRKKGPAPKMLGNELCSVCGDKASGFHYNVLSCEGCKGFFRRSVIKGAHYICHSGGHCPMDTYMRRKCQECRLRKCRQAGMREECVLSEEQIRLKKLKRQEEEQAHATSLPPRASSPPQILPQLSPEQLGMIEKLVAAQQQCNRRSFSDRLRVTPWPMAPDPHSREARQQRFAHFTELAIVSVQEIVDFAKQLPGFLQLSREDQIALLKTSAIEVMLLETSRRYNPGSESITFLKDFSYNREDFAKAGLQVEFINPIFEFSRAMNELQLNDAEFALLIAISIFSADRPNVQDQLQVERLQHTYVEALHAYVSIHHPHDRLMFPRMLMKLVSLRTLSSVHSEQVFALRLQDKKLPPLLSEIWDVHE
Sequence of Myc proto-oncogene protein (Homo sapiens) (P01106 whole entry, looked up): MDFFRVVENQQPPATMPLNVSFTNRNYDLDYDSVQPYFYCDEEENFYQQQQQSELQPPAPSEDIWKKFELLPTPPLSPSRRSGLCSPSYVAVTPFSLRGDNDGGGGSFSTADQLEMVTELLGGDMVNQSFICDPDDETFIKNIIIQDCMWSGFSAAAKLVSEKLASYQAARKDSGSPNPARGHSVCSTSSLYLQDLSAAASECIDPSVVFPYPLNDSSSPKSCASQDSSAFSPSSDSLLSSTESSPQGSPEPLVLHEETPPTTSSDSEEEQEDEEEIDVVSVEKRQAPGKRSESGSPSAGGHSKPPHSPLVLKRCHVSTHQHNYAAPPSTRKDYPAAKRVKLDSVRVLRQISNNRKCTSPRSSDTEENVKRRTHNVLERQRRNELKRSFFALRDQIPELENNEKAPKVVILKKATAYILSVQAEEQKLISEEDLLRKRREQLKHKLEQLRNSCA

CC1(C)C(=O)N(Cl)C(=O)N1Cl
inactive: [1] | [2] | [3] | [4] | [5] | [6] | [7] | [8] | [9] | [10] | [11] | [12]

C=CN1CCCC1=O
inactive: [13] | [14] | [15] | [2] | [3] | [4] | [5] | [6] | [7] | [8] | [9] | [10] | [11] | [12]

CCCCN1C(=O)[C@@H]([C@H](O)C2CCCCC2)NC(=O)C12CCN(Cc1ccc(Oc3ccc(C(=O)O)cc3)cc1)CC2
active: [17] 53.4 µM | [8] 93.5 µM | [10] 26.7 µM
inactive: [14] | [16] | [2] | [3] | [4] | [5] | [7] | [9] | [11] | [12]

COS(C)(=O)=O
inactive: [18] | [1] | [14] | [2] | [3] | [4] | [17] | [6] | [7] | [9] | [10] | [11] | [12]

NC(=O)N1c2ccccc2C=Cc2ccccc21
inactive: [13] | [14] | [16] | [2] | [3] | [4] | [17] | [6] | [7] | [9] | [10] | [11] | [12]

c1ccc2ncccc2c1
inactive: [18] | [13] | [1] | [14] | [16] | [15] | [2] | [3] | [4] | [5] | [6] | [7] | [8] | [9] | [10] | [11] | [12]

Cn1cc[nH]c1=S
inactive: [14] | [16] | [15] | [2] | [3] | [4] | [5] | [17] | [6] | [7] | [8] | [9] | [10] | [11] | [12]

Cc1nc(-c2ccccn2)ncc1C(=O)Nn1cc(C)c2cc(F)ccc21
inactive: [2] | [3] | [4] | [5] | [17] | [7] | [9] | [11] | [12]
active: [10] 20 µM

OCC(CO)(CO)CO
inactive: [18] | [13] | [1] | [14] | [15] | [2] | [3] | [4] | [7] | [9] | [10] | [11] | [12]
